Measurements from PubChem BioAssay AID1117319 (Southern Research Institute, 2015).
Out of some 260,000 compounds screened, about 1,500 (0.58%) were called active. Not shown: some 5% with an inconclusive outcome.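 The calls were made as follows: active = inhibition above a set limit at one or more doses, reproduced on every date tested; inconclusive = results disagree between test dates, or hit never tested in dose response; inactive = the rest.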 Not all results are given here. Results with a measured potency or affinity are listed apart.

These compounds were tested against Virion infectivity factor (Human immunodeficiency virus type 1 group M subtype B (isolate BH10)) + Virion infectivity factor (Human immunodeficiency virus type 1 group M subtype B (isolate BRU/LAI)) + Virion infectivity factor (Human immunodeficiency virus type 1 group M subtype B (isolate PCV12)) + Virion infectivity factor (Human immunodeficiency virus type 1 group M subtype B (isolate HXB2)) + DNA dC->dU-editing enzyme APOBEC-3G (Homo sapiens) (UniProt P69720+P69721+P69722+P69723+Q9HC16) (assay: inhibitors of Vif binding to APOBEC3G peptide, primary screen, biochemical, TR-FRET, GST-Vif 1-94, biotin-A3G peptide, dose response retest (AID 1117319;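 also: Vif residues 1-94 fused to GST binding biotinylated APOBEC3G peptide 110-148; 0% = full assay without inhibitor and 100% = GST in place of GST-Vif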)). Conditions: active compounds read high.

inhibition, inactive:
CCC1CCCCN1C(=O)CSc1nnc(N)s1 (stereo not given) -4.63%
O=C(NCC(c1ccco1)N1CCc2ccccc2C1)c1ccc(F)cc1 (stereo not given) -9.45%
COc1ccc(CCNC(=O)/C=C/C(=O)O)cc1 14.3%
O=C(/C=C/c1ccco1)NCCc1ccccc1 0.33%
CCC1(C)Cc2nc3sc(C(=O)O)c(N)c3cc2CO1 (stereo not given) 32.8%
CC1(C)Cc2nc3sc(C(=O)NCCCO)c(N)c3cc2CS1 -0.06%
COc1ccc(-c2ccc3c(c2)C2CC3CCN2C(=O)C(C)(C)C)cc1 (stereo not given) -6.26%
COc1ccc(Cc2nnc(SCC(=O)NC(C)c3ccccc3)o2)cc1 (stereo not given) 8.9%
CCOC(=O)C1(C)NC(c2ccco2)C2C(=O)N(C)C(=O)C21 (stereo not given) 2.73%
CCOC(=O)C1(CC)NC(c2ccco2)C2C(=O)N(CC)C(=O)C21 (stereo not given) 0.75%
CCOc1ccccc1NC(=O)c1cc2ccccc2oc1=O 5.96%
O=c1[nH][nH]cc1C=Nc1ccccc1O 1.21%
O=C(Nc1ccccc1)c1ccccc1N=Cc1ccccc1O -0.3%
Cc1cccc(NC(=O)Cn2cnc3c(oc4ccccc43)c2=O)c1 4.28%
CCCCn1c(SCC(N)=O)nnc1-c1ccco1 3.37%
c1ccc(OCCCCN2CCOCC2)cc1 16.5%
CC(C)(C)OC(=O)N1CC=C2C(C#N)=C(N)C(C#N)(C#N)C(c3cccs3)C2C1 (stereo not given) 5.47%
CCOC(=O)N1CC=C2C(C#N)=C(N)C(C#N)(C#N)[C@H](c3ccsc3)[C@H]2C1 9.32%
CC1CCN(c2nnc(NC(=O)Cn3c(=O)oc4ccccc43)s2)CC1 4.48%
COC(=O)c1c(S(=O)(=O)N2CCOCC2)c(C)n(C)c1C 2.63%
Cc1cn([C@H]2C[C@H](O)[C@@H](CNCc3ccccc3)O2)c(=O)[nH]c1=O -4.57%
CC1CN(C(=O)c2ccn(C)n2)CC(C)O1 (stereo not given) -6.54%
CC1S/C(=N/N=C/c2ccco2)N(Cc2ccccc2)C1=O (stereo not given) 4.75%
O=C1c2ccccc2C(=O)N1Cc1ccco1 6.23%
CC1S/C(=N/N=C/c2ccco2)N(Cc2ccc(F)cc2)C1=O (stereo not given) 2.84%
O=C1C2C3CCC(C3)C2C(=O)N1Cc1ccco1 (stereo not given) -17.6%
O=C1CS/C(=N/N=C/c2ccco2)N1Cc1ccc(F)cc1 10.9%
O=C(CN1CCN(Cc2ccccc2)CC1)N/N=C\C=C/c1ccco1 29.4%
CC(c1ccccc1)C1CC(=O)N(Cc2ccco2)C1=O (stereo not given) 1.07%
O=C(CN1C(=O)C(=O)N(Cc2ccco2)C1=O)NC1CCCCC1 10.2%
